HCV NS3h FP – HCV NS3 helicase inhibitors, primary screen, biochemical, fluorescence polarization, ChemBridge library. Hepatitis C virus NS3 helicase. NS3h Cy5-dT15 DNA binding. inhibition, % at 100 µM. 16,000 tested, 1.6% active;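 active means inhibition above the average over every tested compound plus 3 SD, cut at about 40% in these data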
Cy5 interf NS3h – Cy5 fluorescence quenchers or enhancers, artefact control for HCV NS3 helicase inhibitor project, biochemical, ChemBridge library, Cy5 readout | Cy5-dT15 DNA with NS3h, fluorescence interference; actives lie on both sides; signal over control mean, under 1 quenches | fluorescence interference ratio at 100 µM | 16,000 tested, 6% active | AID 720488, 2013;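 active means compound fluorescence over control fluorescence at most 0.8, a quencher, or at least a set upper limit, an enhancer; inactive means ratio between 0.8 and the set upper limit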
NS3h confirm – HCV NS3 helicase inhibitors, retest, confirmation, biochemical, fluorescence polarization, ChemBridge library; 240 tested, 20% active; inhibition, % at 100 µM; shares compounds with HCV NS3h FP; NS3h binding to Cy5-dT15 DNA;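 active means percent inhibition of 50% or more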
SSB-DNA FP CB – E. coli SSB-DNA binding inhibitors, counter-screen for HCV NS3 helicase inhibitor project, biochemical, fluorescence polarization, selected ChemBridge compounds | AID 720486, 2013 | inhibition, % at 100 µM | 240 tested, 40% active | E. coli SSB binding Cy5-dT15 | shares compounds with HCV NS3h FP;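 active means inhibition of at least 50%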;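 further: displacers lower Cy5 polarization so higher inhibition means more SSB displaced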
Target sequence (P0AGE0 whole entry, looked up): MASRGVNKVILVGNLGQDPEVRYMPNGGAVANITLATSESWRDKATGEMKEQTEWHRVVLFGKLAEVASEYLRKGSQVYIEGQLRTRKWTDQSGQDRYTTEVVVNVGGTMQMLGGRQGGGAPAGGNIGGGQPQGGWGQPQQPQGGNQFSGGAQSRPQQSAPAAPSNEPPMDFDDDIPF
Cy5 SSB fluor CB – Cy5 fluorescence interference with SSB-bound oligo, artefact control for HCV NS3 helicase inhibitor project, biochemical, E. coli SSB, selected ChemBridge compounds. shares compounds with HCV NS3h FP. Cy5-dT15/E. coli SSB fluorescence interference; actives lie on both sides. fluorescence interference ratio at 100 µM. 240 tested, 8% active;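 active means fluorescence interference ratio at or above 1.2, signal boosting, or at or below 0.8, signal quenching; inactive means ratio between 0.8 and 1.2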;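 further: ratio of compound well signal to mean negative control signal so 1 means no effect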
Cy5 interf conf – Cy5-DNA-NS3h complex fluorescence interference, confirmation, artefact control for HCV NS3 helicase inhibitor project, biochemical, ChemBridge library; shares compounds with HCV NS3h FP; Cy5-dT15 DNA/NS3h fluorescence interference counterscreen; 240 tested, 44% active; fluorescence interference ratio at 100 µM, hits read low;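 active means fluorescence interference ratio at or below 0.8 quencher or at or above a set limitenhancer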;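 further: ratio of compound fluorescence to mean of negative controls so 1 means no interference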
* hit, by the source's call; . = not tested or not shown. A selection: hits, their analogues and other compounds. The true share with any hit is near 6.9%.

SMILES	HCV NS3h FP	Cy5 interf NS3h	NS3h confirm	SSB-DNA FP CB	Cy5 SSB fluor CB	Cy5 interf conf
CCOC(=O)c1ccc(NC(=O)c2ccc(OCC(C)C)cc2)cc1	-3.0	0.991	.	.	.	.
COc1ccc(N(CC(=O)Nc2ccccc2Br)S(C)(=O)=O)c(OC)c1	6.7	0.98	.	.	.	.
CCOc1ccccc1/C=C1/C(=O)NN(c2ccc(Br)cc2)C1=O	7.9	1.05	.	.	.	.
Cc1ccc(N2C(=O)NC(=O)/C(=C\c3ccc(-c4ccc(C)c([N+](=O)[O-])c4)o3)C2=O)cc1	60.9*	1.13	2.3	23.5	0.961	0.895
COc1cc([N+](=O)[O-])cc2c1N=C(c1ccc(Br)cc1)NO2	2.2	0.974	.	.	.	.
CN1C=C(C(F)(F)F)C=C/C1=C(/C#N)c1nc2ccccc2s1	39.5	1.13	0.2	9.0	0.905	0.711*
Cc1cccc(C(=O)Nc2nc3ccc(Br)cc3s2)c1	7.3	1.12	.	.	.	.
Cc1cccc(N2C(=O)NC(=O)/C(=C\c3cc(Br)c(O)c([N+](=O)[O-])c3)C2=O)c1	31.5	0.988	31.9	62.4*	0.928	0.75*
O=C1/C(=C\c2ccc(-c3cccc(Cl)c3)o2)SC(=S)N1CCS(=O)(=O)O	84.5*	0.836	45.7	97.6*	0.815	0.884
COc1cccc(/C=C2/SC(N)=NC2=O)c1	52.6*	1.28*	-8.3	2.9	0.972	1.03
COc1ccc(NS(=O)(=O)c2ccc(NC(=S)NC(=O)c3sc4cc(F)ccc4c3Cl)cc2)nn1	63.1*	0.981	14.0	7.8	1.02	0.756*
Cc1ccc(N2NC(=O)/C(=C/c3ccc(C)c([N+](=O)[O-])c3)C2=O)cc1Cl	28.2	0.933	.	.	.	.
O=C(Nc1ccccc1C(=O)N1CCOCC1)c1ccc([N+](=O)[O-])cc1	0.3	0.963	.	.	.	.
Cc1cc([N+](=O)[O-])c(-c2ccc(C=C3C(=O)c4ccccc4C3=O)o2)cc1Cl	6.0	1.02	.	.	.	.
CC(=O)Nc1cccc(Oc2ccc3c(c2)C(=O)N(c2ccccc2)C3=O)c1	8.2	0.992	.	.	.	.
Cc1cc(C=C2C(=O)N(C)C(=O)N(C)C2=O)c(C)n1C	-10.4	1.06	.	.	.	.
Cc1cc(C)cc(N2C(=O)NC(=O)/C(=C\c3ccc(I)o3)C2=O)c1	46.3*	1.1	39.4	91.5*	1.03	1.01
COc1ccc(NC(=O)CN(c2ccc(C)c(Cl)c2)S(C)(=O)=O)c(OC)c1	14.7	0.988	.	.	.	.
Cc1cc(/C=N\n2cnnc2)c(C)n1-c1ccc(Cl)cc1	-12.5	1.02	.	.	.	.
Cc1ccc(-c2ccc(/C=C3\SC(=S)NC3=O)o2)c([N+](=O)[O-])c1	20.0	0.886	.	.	.	.
O=C(/C=C\c1ccco1)Oc1ccc(/C=N/NC(=O)c2cncc(Br)c2)cc1	6.9	1.05	.	.	.	.
O=C1NC(=O)N(c2ccc(Cl)cc2)C(=O)/C1=C/c1ccc(I)o1	55.5*	1.34*	25.6	78.2*	1.06	0.822
O=C(Nc1cccc(Br)c1)c1ccc(N2C(=O)c3ccccc3C2=O)cc1	1.8	1.01	.	.	.	.
O=C(c1ccccc1O)N1N=C(c2ccc(Br)cc2)CC1(O)C(F)(F)F (stereo not given)	5.0	0.92	.	.	.	.
O=C(Nc1ccc(Br)cc1)c1ccc([N+](=O)[O-])cc1	24.1	1	.	.	.	.
SMILES	HCV NS3h FP	Cy5 interf NS3h	NS3h confirm	SSB-DNA FP CB	Cy5 SSB fluor CB	Cy5 interf conf
COc1ccc(N(CC(=O)Nc2ccc3ccccc3c2)S(=O)(=O)c2ccc(C)cc2)c(OC)c1	9.9	1.06	.	.	.	.
Cc1ccc(C)n1-c1ccc(OCC(=O)O)cc1	81.6*	1.35*	78.5*	95.1*	0.918	0.828
COc1ccc2oc(=O)c(C(=O)Nc3ccc(C)cc3C)cc2c1	-0.7	1.01	.	.	.	.
O=C1NN(c2ccc(Cl)cc2)C(=O)/C1=C\c1ccc(-c2ccc(Cl)c(C(=O)O)c2)o1	52.1*	0.804*	36.2	28.4	0.968	0.916
O=C1NC(=O)N(c2ccc(Cl)cc2)C(=O)/C1=C\c1ccc(-c2ccc([N+](=O)[O-])cc2)o1	7.6	1.02	.	.	.	.
Cc1ccc(C)c(OCCOCCOc2ncnc3ccccc23)c1	10.1	0.908	.	.	.	.

Screening data: PubChem BioAssay, Milwaukee Institute for Drug Discovery
